Consider 25 compounds from PubChem BioAssay (Tox21).

Records with an inconclusive call do not appear. Where a structure was tested more than once in an assay, its records may differ in their call. Calls of active or inactive are those of the source. Unless noted, calls follow the shape of the dose curve; as a rule, active = well fitted curve in the direction sought with a large enough effect in the repeat runs; inconclusive = weak or mixed curves; inactive = no such curve, though single readings can be large; an effect the other way counts as inactive or inconclusive.

A short description of experiment [1]: qHTS assay to identify small molecule agonists of the progesterone receptor (PR) signaling pathway - cell viability counter screen (AID 1346799; calls by dose curve; also: nearly all actives have a fitted effect of over 45% in size; also: potency is read from the fitted curve at half-maximal effect). In a few lines:
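PR-UAS-bla HEK293T cells, 3,000 per well in medium with 2% charcoal-stripped FBS, were preincubated 6 hr at 37C, then exposed to compounds for 16 hr; viability was read as CellTiter-Glo luminescence after 30 min at room temperature.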

The nature of experiment [2]: qHTS assay to identify small molecule antagonists of the TGF-beta/Smad signaling pathway - cell viability counter screen (AID 1346824). Also: nearly all actives have a fitted effect of over 50% in size. The procedure, abridged:
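SBE-bla HEK 293T cells were plated overnight at 37 C, then given compounds in DMSO plus TGF-beta1 (added as 0.25 ng/mL solution) for 5 hr. After the bla read, CellTiter-Glo was added to the same wells and luminescence read after 30 min at room temperature.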

A short description of experiment [3]: qHTS assay to identify small molecule agonists of the TGF-beta/Smad signaling pathway - cell viability counter screen (AID 1346829). Also: top concentration of the series differs between compounds; nearly all actives have a fitted effect of over 45% in size. The procedure, abridged:
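CellTiter-Glo luminescence readout; SBE-bla HEK 293T cells, overnight plating, compound 5 hr at 37 C/5% CO2, then bla substrate 2 hr RT, then CellTiter-Glo 30 min RT.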
(In qHTS, concentration-response curves come from the screen itself.)

A short description of experiment [4]: qHTS assay to identify small molecule agonists of the TGF-beta/Smad signaling pathway (AID 1346859; active = well fitted activation curve with a large enough effect in the signal ratio in the repeat runs, not every such curve was filed as active; the % refers to the signal ratio; also: series mostly up to about 77 µM). In a few lines: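 HEK 293T cells stably carrying a beta-lactamase reporter driven by the Smad binding element were seeded overnight, exposed to DMSO-dissolved compounds for 5 hr at 37 C, 5% CO2, then loaded with FRET substrate for 2 hr at room temperature.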

The target of experiment [5] is Thyrotropin-releasing hormone receptor (Homo sapiens) (UniProt P34981). Briefly: qHTS assay to identify small molecule antagonists of the thyrotropin-releasing hormone receptor (TRHR) signaling pathway (AID 1346877; active = well fitted inhibition curve with a large enough effect in the repeat runs, not every such curve was filed as active; also: series mostly up to about 51 µM). In a few lines:
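Kinetic fluorescence (3 min, 1 s resolution) following stimulation with TRH at 1 nM final; HEK293 cells bearing human TRHR; 5 min compound preincubation at RT; concentration-response over 15 points, triplicates.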

For experiment [6] the target is unchanged. Put plainly: qHTS assay to identify small molecule agonists of the thyrotropin-releasing hormone receptor (TRHR) signaling pathway (AID 1346891; calls by dose curve; also: series mostly up to about 58 µM). The procedure, abridged: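 TRHR-expressing HEK293 cells were plated 18 h at 37 °C/5% CO2, loaded with calcium dye 2 h at 37 °C, then given compound in DMSO; fluorescence was read kinetically for 3 min at 1 s intervals.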

A short description of experiment [7]: Caspase-3/7 induction in HepG2 cells by small molecules, qHTS assay (AID 1346978). Also: nearly all actives have a fitted effect of over 15% in size. The procedure, abridged: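 Wild-type HepG2 cells (2,000/well) were settled 5 h at 37 C, 5% CO2, then exposed to compounds in DMSO for 17 h. Caspase-3/7 activity was read by luminescence 30 min after adding Caspase-Glo 3/7 reagent at room temperature.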
Experiment [8] is described as follows: Caspase-3/7 induction in CHO-K1 cells by small molecules, qHTS assay (AID 1346980). Also: nearly all actives have a fitted effect of over 15% in size. The procedure, abridged: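 Wild-type cells were seeded at 1,500 per well and settled 5 hr at 37 C, 5% CO2, then exposed to DMSO-dissolved compounds for 17 hr. Caspase-Glo 3/7 reagent was added, and luminescence was read after 30min at room temperature.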
The nature of experiment [9]: Human pregnane X receptor (PXR) small molecule agonists, qHTS cell viability counter screen (AID 1346977). Also: nearly all actives have a fitted effect of over 50% in size. In a few lines: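 PXR-Luc HepG2 cells in medium with 5% charcoal-stripped FBS were pre-incubated 5hr, then exposed to compounds for 24hr at 37C. Viability was read in the same wells by CellTiter-Fluor fluorescence, reagent added after 23hr with a 1hr incubation.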

The nature of experiment [10]: Caspase-3/7 induction in CHO-K1 cells by small molecules, qHTS cell viability counter screen (AID 1346979). Also: nearly all actives have a fitted effect of over 35% in size. In a few lines: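 Wild-type CHO-K1 cells were seeded at 1,500 per well, rested 5hr at 37 C, then exposed to compounds in DMSO. After 16hr, CellTiter-Fluor reagent was added and fluorescence read 1hr later as the viability measure.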

Sequence of Thyrotropin-releasing hormone receptor (Homo sapiens) (P34981 whole entry, looked up): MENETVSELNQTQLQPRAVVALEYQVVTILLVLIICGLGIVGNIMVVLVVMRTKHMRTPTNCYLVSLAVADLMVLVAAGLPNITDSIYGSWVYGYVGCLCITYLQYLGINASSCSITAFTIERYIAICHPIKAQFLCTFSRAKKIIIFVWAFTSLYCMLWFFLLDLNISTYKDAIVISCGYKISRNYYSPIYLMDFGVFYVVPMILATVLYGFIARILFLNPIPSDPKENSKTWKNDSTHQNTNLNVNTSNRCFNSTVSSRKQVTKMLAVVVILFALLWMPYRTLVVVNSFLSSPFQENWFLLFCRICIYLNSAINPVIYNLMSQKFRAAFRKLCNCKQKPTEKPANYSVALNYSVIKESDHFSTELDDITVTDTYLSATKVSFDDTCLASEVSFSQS

`CCC(C)(CC)c1cc(NC(=O)c2c(OC)cccc2OC)on1`: the Potency entry in experiment [1], in [2], in [4] and in [6] was “inactive” in each case. In addition, the result in [3], in experiment [5], in [7] and in experiment [8] was inactive.
As to `O=[N+]([O-])c1ccccc1`, the Potency result in [1], in [2], in experiment [4], in [9] and in experiment [10] was “inactive” in each case. The call in experiment [3], in experiment [5], in [7] and in experiment [8] was inactive.
For the compound `C#CCN(C)[C@H](C)Cc1ccccc1`, the Potency entry in experiment [1], in experiment [2], in experiment [4], in experiment [6], in experiment [9] and in experiment [10] was “inactive” throughout. In addition, the compound was called inactive in experiment [3], in [5], in [7] and in experiment [8].
As for `CCCCCOC(=O)c1ccccc1C(=O)OCCCCC`, the Potency entry in [1], in [2], in [4], in experiment [9] and in experiment [10] was “inactive” in each case. Also, the compound was classed as inactive in experiment [3], in experiment [5], in [7] and in experiment [8].
With `Clc1ccccc1Cl`, the Potency result in experiment [1], in experiment [2], in experiment [4], in experiment [9] and in experiment [10] was “inactive” throughout. Moreover, the outcome in experiment [3], in experiment [5], in experiment [7] and in experiment [8] was inactive.
For `O=NN1CCCCCCC1`, the Potency entry in experiment [1], in [2], in experiment [4], in experiment [9] and in experiment [10] was “inactive” in each case. Moreover, the compound was classed as inactive in [3], in experiment [5], in [7] and in experiment [8].
On to `[O-][Cl+2]([O-])O`, for which the Potency result in experiment [1], in experiment [2], in experiment [4], in experiment [6], in experiment [9] and in [10] was “inactive” throughout. The call in experiment [3], in experiment [5], in experiment [7] and in experiment [8] was inactive.
Regarding `CN(N=O)c1ccccc1`, the Potency result in [1], in experiment [2], in experiment [4], in experiment [9] and in experiment [10] was “inactive” throughout. Besides, the compound was classed as inactive in [3], in [5], in experiment [7] and in experiment [8].
For `CC(=O)C=C(C)C`, the Potency entry in [1], in [2], in experiment [4], in [9] and in [10] was “inactive” in each case. The call in experiment [3], in [5], in experiment [7] and in experiment [8] was inactive.
Turning to `CN=C=S`, the Potency result in experiment [1], in [2], in [4], in experiment [9] and in [10] was “inactive” each time. Also, the compound was called inactive in [3], in [5], in experiment [7] and in experiment [8].
Consider `Cc1cc(Cl)ccc1O`, for which the Potency result in experiment [1], in [2], in experiment [4], in experiment [9] and in experiment [10] was “inactive” throughout. Further, the call in experiment [3], in [5], in experiment [7] and in experiment [8] was inactive.
`CC(NC(C)(C)C)C(=O)c1cccc(Cl)c1` (configuration not stated): the Potency result in experiment [1], in experiment [2], in experiment [4] and in experiment [10] was “inactive” in each case. Further, the call in [3], in experiment [5], in experiment [7] and in experiment [8] was inactive.
Turning to `CC(C#N)CCC#N` (configuration not stated), the Potency result in [1], in experiment [2], in [4], in experiment [6] and in experiment [10] was “inactive” throughout. The outcome in experiment [3], in experiment [5], in experiment [7] and in [8] was inactive.
For the compound `CCc1cccc(C)c1N(C(=O)CCl)C(C)COC` (configuration not stated), the Potency entry in [1], in [2], in experiment [4], in [9] and in experiment [10] was “inactive” in each case. For the same compound, the result in experiment [3], in experiment [5], in [7] and in experiment [8] was inactive.
As for `ClCCBr`, the Potency entry in experiment [1], in experiment [2], in experiment [4], in experiment [6] and in [10] was “inactive” throughout. The call in [3], in experiment [5], in experiment [7] and in experiment [8] was inactive.
For `C#CC(C)(C)NC(=O)c1cc(Cl)cc(Cl)c1`, the Potency entry in [1], in experiment [2], in experiment [4], in [6] and in experiment [10] was “inactive” throughout. Besides, the outcome in [3], in experiment [5], in experiment [7] and in experiment [8] was inactive.
Regarding `CCNc1nc(NC(C)(C)C)nc(SC)n1`, the Potency entry in [1], in experiment [2], in [4] and in experiment [10] was “inactive” throughout. Besides, the call in experiment [3], in [5], in experiment [7] and in experiment [8] was inactive.
Turning to `CCOC(=O)c1ccccc1C(=O)OCC`, the Potency result in [1], in experiment [2], in [4], in experiment [9] and in experiment [10] was “inactive” in each case. In addition, the result in experiment [3], in experiment [5], in experiment [7] and in [8] was inactive.
Turning to `C=CC(N)=O`, the Potency entry in [1], in experiment [2], in [4], in [6] and in experiment [10] was “inactive” throughout. In addition, the outcome in experiment [3], in [5], in experiment [7] and in experiment [8] was inactive.
Regarding `Cc1ccc([N+](=O)[O-])cc1C`, the Potency entry in experiment [1], in [2], in [4], in experiment [6], in [9] and in experiment [10] was “inactive” in each case. In addition, the result in experiment [3], in [5], in experiment [7] and in experiment [8] was inactive.
Take `Nc1ccccc1C(=O)O`: the Potency result in [1], in experiment [2], in experiment [4], in [6], in experiment [9] and in [10] was “inactive” in each case. Besides, the call in experiment [3], in experiment [5], in experiment [7] and in experiment [8] was inactive.
Turning to `CC(C)OC(=O)Nc1cccc(Cl)c1`, the Potency entry in experiment [1], in experiment [2], in experiment [4], in [6], in experiment [9] and in experiment [10] was “inactive” throughout. The compound was classed as inactive in experiment [3], in experiment [5], in [7] and in [8].
Take `COC(=O)c1ccccc1N`: the Potency result in experiment [1], in [2], in experiment [4], in experiment [9] and in [10] was “inactive” in each case. The compound was called inactive in [3], in experiment [5], in experiment [7] and in experiment [8].
In the case of `CN1C(=O)CN=C(c2ccccc2)c2cc(Cl)ccc21`, in experiment [1], the Potency was 27.7 µM (active) and inactive. The Potency entry in experiment [2], in [4], in experiment [9] and in [10] was “inactive” in each case. Besides, the compound was called inactive in experiment [3], in experiment [5] and in experiment [8].
On to `CCCN(CCC)c1c([N+](=O)[O-])cc(C(F)(F)F)cc1[N+](=O)[O-]`, for which the Potency entry in experiment [1], in [2], in experiment [4], in experiment [6], in experiment [9] and in experiment [10] was “inactive” each time. Moreover, the call in experiment [3], in [5], in [7] and in [8] was inactive.
